# Assay results from ChEMBL document CHEMBL4513216, “Probing the Open Global Health Chemical Diversity Library for Multistage-Active Starting Points for Next-Generation Antimalarials” (ACS Infect Dis, 2020).
# Screen size: about 69,000 compounds; about 8,600 (12%) showed an effect of 50% or more. Many of the other results were omitted from the sample, so strong results are more common in it than they were.
# Test system: Plasmodium berghei
# Experiment: Screen against P. berghei liver stage (PbLuc), transformed with Luciferase, at 10uM
# Type: functional, HepG2
# Details: tested at 10 uM
row,SMILES,INHIBITION [%]
1,CCN1CCC(NC(=O)CN2CCCC2Cn2cc(C)cn2)CC1 (stereo unspecified),11.2
2,Fc1ccc(C2(NCc3ccccc3)CCOCC2)cc1,4.48
3,CC(C)CN1CCc2[nH]cnc2C12CCN(C(=O)c1ccc[nH]1)CC2,33.4
4,Cc1nc(C)n(CC2CCCN2CC(=O)NCCC2=CCCCC2)n1 (stereo unspecified),77.7
5,CCOC(=O)CNc1nc(COC)nc2c1cnn2C,-4.23
6,Cc1c(C(=O)O)sc2nc(C(F)(F)F)ccc12,-11.9
7,OC12CCC(CC1)N(Cc1ccc(F)cc1)C2CN1CCOCC1 (stereo unspecified),9.36
8,CCN1C[C@H]2CCN(C(C)=O)CC[C@H]2S1(=O)=O,-26.8
9,Cc1ccc(-c2nc(CC(=O)NCC3CCCOC3)cs2)o1 (stereo unspecified),44.3
10,O=C(c1ccsc1)N1CCC2(CCN2Cc2ccc(F)cc2)C1 (stereo unspecified),-7.7
11,Cn1cc(CN2CCc3nc(-c4ccccn4)nc(O)c3C2)cn1,52.3
12,COc1ccc(CNC(C)Cn2cccn2)c(OC)c1OC (stereo unspecified),25.1
13,Cn1c(=O)c2cc(C(=O)NCc3ccncc3)ccc2n(C)c1=O,-4.82
14,CC(C)NC1CC2(CCNCC2)c2cc(F)ccc21 (stereo unspecified),-33.1
15,COc1cccc(C(=O)NCc2ccccc2S(=O)(=O)N(C)C)c1,45.2
16,CCCN1CCC(CC(=O)NCCc2nc(C)cc(C)n2)CC1,-37.2
17,Cn1ccnc1SCCNC1CCN(c2nc3ccccc3s2)CC1,34.1
18,CC(C)N(C)C[C@H]1OC[C@@H]2CCN(Cc3cccc(C#N)c3)C[C@@H]21,23.3
19,Cc1cc(S(=O)(=O)N2CCCc3cc(Br)ccc32)sc1C(=O)O,54.3
20,CCNc1ncc(CN2C[C@H](C3CC3)[C@@H](N)C2)cn1,23.9
21,Cc1nc2ccccc2n1Cc1cc(C(=O)NC2CCOC2)no1 (stereo unspecified),11.1
22,CCN(CC)S(=O)(=O)N1CCCC1CC(=O)c1cccs1 (stereo unspecified),-2.74
23,COCC(=O)N(C)Cc1ccc(Cl)c(Cl)c1,-11.1

row,SMILES,INHIBITION [%]
1,CN(Cc1ccccc1)C(=O)CS(=O)(=O)Cc1ccc(Cl)c(Cl)c1,-35.7
2,CC(C)(C)CN1CCOC[C@H]1c1nc(-c2cccc(F)c2)c[nH]1,64.8
3,Cc1cc(CN2CCN(c3ccnc(-c4ccccc4)n3)CC2)no1,2.29
4,CC1=Nc2c(c(=O)[nH]n2C(C)C)C(c2cccc(OC(F)F)c2)S1 (stereo unspecified),-28.4
5,c1cc(COc2ccc(CNC3CCc4ncnn4C3)cc2)ccn1 (stereo unspecified),-1.76
6,CCn1c(=O)n(CC)c2cc(S(N)(=O)=O)ccc21,29.1
7,CNC(=O)NC(C)c1nc(-c2ccccc2)c[nH]1 (stereo unspecified),-51.8
8,CCOCC1CN(C(=O)Cc2ccccn2)Cc2c1cnn2CC (stereo unspecified),42.7
9,O=C(NC1CCCN(c2ccccc2Cl)C1)c1nc(=O)[nH][nH]1 (stereo unspecified),-6.05
10,O=C(NC[C@]12COC[C@H]1CN(Cc1cccnc1)C2)c1ccno1,29
11,COc1ccc([C@@H](C)n2ccnc2-c2cc3n(n2)CCCNC3)cc1,15
12,c1ccc(OC2CCCC2)c(CNC2CCc3ncnn3C2)c1 (stereo unspecified),62.8
13,COc1ccc(CNc2c(N3CCN(C)CC3)c(=O)c2=O)cc1,31.8
14,Cc1ccoc1CNC(C)c1nnc2n1CCCC2 (stereo unspecified),34.1
15,CCN(CC)C(=O)Cn1ccc2cc(NC(C)=O)ccc21,-37.31
16,Cc1cccc(C)c1OCCCN1CCN(CC2CCCO2)CC1 (stereo unspecified),67.1
17,Cc1nn(C)c(N(C)C)c1CNCc1ccccc1Cn1ccnc1,27.6
18,COc1cc(N2C[C@H]3CN(Cc4ccccn4)C[C@H]3C2)ncn1,85.6
19,Cc1ccc(N2CCCN(CC3CC3)C(C(C)C)C2)nn1 (stereo unspecified),23
20,CS(=O)(=O)NCC1(O)CCCN(C(=O)CCn2cc(Cl)cn2)CC1 (stereo unspecified),-28.7
21,COc1ccc(NC(=O)N2CCC(c3nnc[nH]3)CC2)cc1C,37.6
22,CCn1cnnc1CNC(=O)N1CCOC(c2ccccc2Cl)C1 (stereo unspecified),17.5
23,Cc1nn(C)c(Cl)c1C1CCCN1CC(=O)NC1CCCC1 (stereo unspecified),53

row,SMILES,INHIBITION [%]
1,O=C(Cc1csc(-c2nnc[nH]2)n1)N1CCCC1Cn1cccn1 (stereo unspecified),39.5
2,Fc1cnc(N2CCO[C@H]3CN(CC4CCC4)C[C@H]32)nc1,12.2
3,CN1CCCCC(C2CCN(S(=O)(=O)c3cn(C)cn3)CC2)C1=O (stereo unspecified),-23.4
4,COCCS(=O)(=O)Cc1csc(NC(C)=O)n1,21.8
5,CCCN1CCCC2(CCN(c3nc(C)nc4ccsc34)C2)C1=O (stereo unspecified),76.5
6,O=C1CCC(=O)N1CCN1CCN(c2cc(F)ccc2F)CC1,79.1
7,O=C(Nc1ccc(CC(=O)N2CCSCC2)cc1)NC1CC1,53.8
8,Cc1nn(C)cc1C(=O)NCc1cc(N(C)C)nc2ccccc12,-17.8
9,O=C(CSc1ccc2c(c1)OCCO2)NS(=O)(=O)c1cc(F)ccc1F,27.6
10,Cc1nc2cc(=O)[nH]n2c(C)c1CC(=O)Nc1cnn(C(C)(C)C)c1,49.6
11,CCN(CCNS(=O)(=O)C1CCOCC1)C(=O)OC(C)(C)C,-21.2
12,CC(=O)N1CCCN(C(=O)c2ccc(=O)n(C)c2)c2ccccc21,62.6
13,CC(CNC(=O)c1cc(Cl)ccc1F)N1CCCC1 (stereo unspecified),33.8
14,OCCOCc1n[nH]c2c1CN(Cc1ccco1)C2,23.3
15,CC(CO)(NCc1noc(Cc2ccccc2)n1)C1CCCCC1 (stereo unspecified),-1.7
16,CCOc1ccc(C#N)cc1NC(=O)N1CCC(n2cncn2)CC1,-31.4
17,CN(C)C(=O)c1ccn(COc2ccccc2Cl)n1,-28
18,CC(C)CCC(C)NC(=O)c1ccc(OCC(N)=O)cc1 (stereo unspecified),-36.5
19,Cc1nn(C)cc1CN1CCc2nc(-c3cccnc3)nc(O)c2C1,38.8
20,CCc1[nH]c2c(CNc3cnccn3)cc(F)cc2c1C,56.3
21,N#CCSCCCN1CCN(C(=O)c2cccc(Cl)c2)CC1,10.7
22,CNC(=O)CN1CC[C@H]2CN(C(=O)c3cccn3C)C[C@H]2C1,9.51
23,CC(=O)N1CC(=O)N(c2cnn(C)c2)CC12CCN(Cc1ccco1)C2 (stereo unspecified),29.7

row,SMILES,INHIBITION [%]
1,CCCc1nc(C(=O)N2CCCn3nc(CCC(=O)O)cc3C2)cs1,-9.86
2,Cn1cc(N2CCCC(SCc3nc(C4CC4)no3)C2=O)cn1 (stereo unspecified),51.2
3,COCCOc1ccc(CNc2nc3ccccc3o2)cn1,-11.5
4,CCc1cnc(N)nc1NC(C)c1ccc(C)c(C)c1 (stereo unspecified),88.2
5,Cc1ccc(N2CCCC(NCc3ccc(-n4ccnc4)cc3)C2)nn1 (stereo unspecified),11.5
6,COc1cccc(CCC2CCCN(C(=O)c3cnccn3)C2)c1 (stereo unspecified),81.1
7,O=C(c1cc(-n2cnnn2)ccc1Cl)N1CCN(c2ccccc2)CC1,10.1
8,COc1ccc(OC)c(CCNc2ncc(S(N)(=O)=O)s2)c1,-19.9
9,Cc1ccc(=O)n(CC(=O)N(C)Cc2csc(-c3cccs3)n2)n1,5.23
10,CC1CN(C(=O)c2cscn2)c2ccccc2S1 (stereo unspecified),63.7
11,O=c1[nH][nH]c2cn(-c3ccc(Br)cc3)c(=O)n12,46.4
12,CC(C)OCCCN(Cc1cnn(C)c1)Cc1ccccn1,-51.3
13,CCc1nc(C2CCCN(C(=O)c3ccc(OC)cc3)C2)no1 (stereo unspecified),-31.8
14,CC(NC(=O)N1CCNC(=O)CC1)c1c(F)cccc1Cl (stereo unspecified),-36.75
15,Cn1ccnc1CN1CCC2(CC1)CN(c1ccccn1)CCO2,91.9
16,Cc1nnc([C@]23COC[C@H]2CN(Cc2cccs2)C3)o1,27.5
17,NC1CC(C(F)(F)F)=NC=C1c1ccc(Cl)cc1 (stereo unspecified),59
18,CC1CN(CC(=O)NCc2ccccc2)CCN1Cc1nccn1C (stereo unspecified),22.93
19,O=C(Cc1cccc(F)c1)NCCNc1ncccn1,37.4
20,COc1cc(CN(C)Cc2ccncc2)c(SC)cc1OC,39.3
21,CCn1nc(C)cc1C(=O)N1C[C@@H](CN(C)C)[C@@H](CO)C1,38.7
22,O=C1CSC(c2ccc(O)cc2)c2c(n(C3CCOCC3)[nH]c2=O)N1 (stereo unspecified),60.1
23,CCNC(=O)CN1CCN(c2cc(C)nc(-c3ccncc3)n2)CC1,48.1

row,SMILES,INHIBITION [%]
1,Cn1cc2ncn(CCNc3cccnc3)c(=O)c2n1,31.6
2,Cc1csc(C2(NC(=O)NCCN3CCOCC3)CCC2)n1,47.4
3,Cn1cc(C(=O)N2CCCC(Cc3cncc4ccccc34)C2)cn1 (stereo unspecified),3.91
4,CCN(CC1CCCO1)C(=O)Nc1cc(C(N)=O)ccc1OC (stereo unspecified),2.3
5,NC(=O)COc1ccc(CNCc2ccc(F)cc2F)cc1,6.8
6,Cc1nonc1OCCNc1ncnc2sc3c(c12)CCNC3,6.94
7,N#CCCNC(=O)CN1CC(n2cccn2)C1,53
8,CCc1ccc(C(=O)NC2CCCN(c3ccn(C)n3)C2=O)o1 (stereo unspecified),20.3
9,CCN(Cc1cn(C)nc1-c1ccc2c(c1)OCCO2)CC1CCCO1 (stereo unspecified),28.5
10,Cc1cc(C(=O)N2CCCC(c3nccn3C)C2)cc(S(N)(=O)=O)c1C (stereo unspecified),-2.98
11,C=C(C)COc1cccc(CNCCc2nc(N)cc(O)n2)c1,52.6
12,CNC(=O)CCS(=O)(=O)Cc1cc(Cl)c2c(c1)OCCO2,15.3
13,CN(Cc1cccc(F)c1)C(=O)c1cc2c([nH]c1=O)CCCC2=O,8.535
14,CC1N(c2cnn(C)c2)C(=O)COC12CCN(c1ccccn1)CC2 (stereo unspecified),39.5
15,CCc1nc(C2CCCN2CCC(=O)N2CCc3ccccc32)no1 (stereo unspecified),46.2
16,OC1(CNCCc2nc3c(s2)CCCC3)CNCCOC1 (stereo unspecified),-12.1
17,COc1ccccc1OCCCN(C)c1cc(C)nc(N)n1,61.2
18,COc1cc(N2CCCC3(CCN(c4cncnc4)C3=O)C2)ncn1 (stereo unspecified),53
19,Cc1nn(C)c(=O)c2nn(-c3ccc(Cl)cc3)c(C)c12,28.5
